Measurements published in PubChem BioAssay (NCI).
About 83,000 compounds went through this panel and 20% of them were active in at least one assay; those are over-represented in the sample as a whole.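 Cells were grown in 96-well plates and exposed to the test compound at a single concentration for 48 hours; results are reported as percent growth, with values below 10 considered active.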 Values without a mark were called inactive. Activity calls are given as the source filed them.

Experiments:
Experiment in all cases: NCI-60 one-dose screen, 48 h (100 = growth as untreated, 0 = no growth, -100 = all killed)
Details in all cases: 10 µM unless noted
RPMI-8226 leukemia = tested on: RPMI-8226 leukemia
OVCAR-8 ovarian = tested on: OVCAR-8 ovarian
OVCAR-5 ovarian = tested on: OVCAR-5 ovarian
OVCAR-4 ovarian = tested on: OVCAR-4 ovarian
SK-OV-3 ovarian = tested on: SK-OV-3 ovarian
IGROV1 ovarian = tested on: IGROV1 ovarian
OVCAR-3 ovarian = tested on: OVCAR-3 ovarian
HS 578T breast = tested on: HS 578T breast
NCI/ADR-RES ovarian = tested on: NCI/ADR-RES ovarian
T-47D breast = tested on: T-47D breast
BT-549 breast = tested on: BT-549 breast
MDA-MB-435 melanoma = tested on: MDA-MB-435 melanoma
SW-620 colon = tested on: SW-620 colon
MCF7 breast = tested on: MCF7 breast
HCT-116 colon = tested on: HCT-116 colon
HCC-2998 colon = tested on: HCC-2998 colon
KM12 colon = tested on: KM12 colon

Compound | growth (RPMI-8226 leukemia) | growth (OVCAR-8 ovarian) [%] | growth (OVCAR-5 ovarian) [%] | growth (OVCAR-4 ovarian) [%] | growth (SK-OV-3 ovarian) | growth (IGROV1 ovarian) | growth (OVCAR-3 ovarian) | growth (HS 578T breast) | growth (NCI/ADR-RES ovarian) | growth (T-47D breast) [%] | growth (BT-549 breast) [%] | growth (MDA-MB-435 melanoma) | growth (SW-620 colon) | growth (MCF7 breast) [%] | growth (HCT-116 colon) | growth (HCC-2998 colon) | growth (KM12 colon) [%]
COc1c(C2CC(=O)Nc3c2c(C)nn3-c2nc3ccccc3[nH]2)cc2c(c1OC)OCO2 (stereo not drawn) | 53.6% | 52 | 105 | 83.2 | 42% | 48.8% | 36.1% | 28.3% | 39.8% | 43.8 | 47.8 | -32.7% (active) | 36.4% | 24.1 | 28.5% | 94.1% | 45.9
CCN1C(=O)N(CC)C2Nn3c(s/c(=C\c4ccc([N+](=O)[O-])cc4)c3=O)=NC21 (stereo not drawn) | 51.8% | 66.7 | 82.5 | 14.2 | 105% | 17.3% | 11.6% | 83.4% | 23.4% | 40.2 | 95.2 | 61.9% | 60.2% | 11 | 18.2% | 101% | 97.8
CN(C)CC#Cc1ccc2ncc(C#N)c(Nc3ccc(F)c(Cl)c3)c2c1 | 50.3% | 45.2 | 54.8 | 38.1 | 17.4% | 3.51% (active) | 54.9% | 52.1% | 42.9% | 44 | 51.1 | 65.3% | 57.3% | 79.4 | 40.7% | 60.3% | 79.7
CCOC(=O)Cn1c(C)c(/C=N/NC(=O)c2cc3c(ccc4ccccc43)o2)c2ccccc21 | 10.6% | 15.5 | 40 | 51 | 6.12% (active) | 26.3% | 0.688% (active) | 34.7% | 8.7% (active) | 58.7 | 35.3 | -11.4% (active) | 30.4% | 17 | 8.16% (active) | 31.3% | 15.6
COc1ccc(/C=C/c2c(C(=O)/C=C/c3ccc(Cl)cc3)c(C)nc3ccccc23)cc1 | -28.6% (active) | 20.9 | 16.9 | 40.6 | 64.5% | 13.6% | -4.96% (active) | 34.4% | 12.4% | 23.2 | 54.5 | 2.02% (active) | -17% (active) | 26.2 | -64.6% (active) | -48.6% (active) | 30.2
C[C@]12CC[C@@H]3c4cc(OC(F)F)c(OS(N)(=O)=O)cc4CC[C@H]3[C@@H]1CC[C@@H]2OS(N)(=O)=O | 39.3% | 46.2 | 94.9 | 76.1 | 44.7% | 47.6% | 16.2% | 5.84% (active) | 11.3% | 43.4 | 62.7 | 42.8% | 22% | 20.2 | 20.3% | 74.1% | 35.6
CC(=O)OC[C@H]1OC(Sc2sc(C(=O)c3ccc(Cl)cc3)c(N)c2-c2nc3ccccc3s2)[C@H](OC(C)=O)[C@@H](OC(C)=O)[C@@H]1OC(C)=O (stereo partly drawn) | 73% | 72.6 | 87.3 | 52.5 | 90.5% | 70.9% | 103% | 71.4% | 78.7% | 89.5 | 98.5 | 96.5% | 82.7% | 82.1 | 50.8% | 109% | 89.3
CN1CCN(c2ccc(-c3cc4c(Nc5ccc(F)c(Cl)c5)ncnn4c3)cn2)CC1 | 3.77% (active) | 77.1 | 97.8 | 88.4 | 110% | 89.5% | 98.6% | 76.9% | 83.6% | 96.2 | 105 | 96.1% | 40.4% | 77.4 | 1.89% (active) | 98.6% | 93.7
Cc1cc(Cl)ccc1NS(=O)(=O)c1ccc(-c2cnc(C3CC3)o2)cc1 | 19.3% | 27.4 | 27.8 | 40 | 50.8% | 23.3% | -16.9% (active) | 22.1% | 6.12% (active) | 49.6 | 11.5 | -36.4% (active) | 21.9% | 12.7 | 12.9% | 15.9% | 15.5
